Experimental findings from PubChem BioAssay (NCATS) are described below.

SMILES strings stand for the structures. Inconclusive results are not listed. The source made the active and inactive calls. The call rests on the fitted dose curve; in most records, active means well fitted curve in the direction sought with a large enough effect; inconclusive means small, poorly fitted or top-dose-only effect, or another doubt; inactive means no such curve, though single readings can be large or run the other way.

Chain of Thioredoxin reductase 1, cytoplasmic (Rattus norvegicus) (O89049 whole entry, looked up): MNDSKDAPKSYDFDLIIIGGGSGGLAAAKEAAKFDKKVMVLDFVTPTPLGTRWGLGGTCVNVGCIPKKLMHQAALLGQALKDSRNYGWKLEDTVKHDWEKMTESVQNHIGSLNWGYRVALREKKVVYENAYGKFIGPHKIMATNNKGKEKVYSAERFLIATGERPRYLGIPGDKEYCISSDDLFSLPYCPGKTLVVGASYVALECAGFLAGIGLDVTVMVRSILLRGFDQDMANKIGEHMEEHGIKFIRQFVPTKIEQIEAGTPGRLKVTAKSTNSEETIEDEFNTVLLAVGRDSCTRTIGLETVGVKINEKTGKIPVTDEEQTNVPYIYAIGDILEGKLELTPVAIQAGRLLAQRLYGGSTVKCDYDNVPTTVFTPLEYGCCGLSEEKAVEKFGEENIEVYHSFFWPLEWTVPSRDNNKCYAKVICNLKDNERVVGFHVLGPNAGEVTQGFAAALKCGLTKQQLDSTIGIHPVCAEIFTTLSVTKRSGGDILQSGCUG

This test concerns the target Thioredoxin reductase 1, cytoplasmic (Rattus norvegicus) (UniProt O89049). The test is described as follows: qHTS Assay for Substrates of Mammalian Selenoprotein Thioredoxin Reductase 1 (TrxR1) (AID 488772). The following applies: purified TrxR1, NADPH consumption substrate assay; series mostly up to 57.1 µM. An excerpt: The selenoprotein thioredoxin reductase (TrxR; EC 1.8.1.9) is a FAD containing homodimeric pyridine nucleotide-disulfide oxidoreductase with many cellular roles. Together with NADPH and its prime substrate thioredoxin (Trx), the enzyme forms the core of the Trx system. The mammalian Trx system exerts a wide spectrum of functions including redox regulation, antioxidant defense, regulation of transcription factors as well as support of cell growth and replication. Many of these functions involve the reduction of Trx, which may subsequently reduce a number of different substrates including ribonucleotide reductase, peroxiredoxins or NFkB. Mammalian TrxR itself also has a broad substrate specificity, reducing both protein and non-protein substrates, including low molecular weight compounds such as dehydroascorbate, lipoic acid, ubiquinone, and juglone. In addition, several drugs in clinical use for anticancer treatment are indeed known to target TrxR1.
This BioAssay is a validation of an NADPH fluorescence-based, dual-purpose qHTS rTrxR1 assay designed to find potential inhibitors and substrates of rTrxR1. For this particular BioAssay, actives are potential substrates. See related BioAssay for inhibitors data deposition.
Assay protocol: 2 uL of reagents (buffer in column 4 as negative control and 90 nM rTrxR1 in columns 1-3 and 5-48) were dispensed into Greiner black solid-bottom 1,536-well assay plates, followed by 1 uL of NADPH (400 uM final concentration) to each well. The plates were centrifuged at 1000 rpm for 15 seconds and subsequently incubated for 5 min at room temperature (~22 deg C) to allow for rTrxR1 reduction. Compounds (23 nL) were then transferred via Kalypsys pin tool equipped with 1536-pin array (10 nL slotted pins, V&P Scientific, San Diego, CA). In addition, a duplicate 2-fold serial dilution of the control compounds auranofin, a known gold-based TrxR1 inhibitor, and juglone (5-hydroxy-1,4-naphthoquinone), a natural TrxR1 substrate, were pin-transferred to columns 2 and 3, respectively. After incubation for 15 min at room temperature (~22 deg C), 1 uL of selenite (400 uM final concentration) were dispensed to each well. The plate was immediately transferred to a ViewLux high-throughput CCD imager (PerkinElmer), wherein kinetic measurements of NADPH fluorescence (Ex 340 nm, Em 450 nm) were acquired (8 minute kinetic read, see Table 1). Read 1 was utilized to assess the capacity of a compound to serve as an rTrxR1 substrate, i.e. a decrease in NADPH fluorescence compared to the no-compound background is an indication of a substrate behavior for that particular compound. For inhibitory activity of a compound, delta values, computed as the difference in fluorescence intensity between the first and last reads of an 8-minute time kinetic window, were used. All reagents were diluted in an assay buffer consisting of 50 mM Tris-HCl, pH 7.5, 2 mM EDTA, and 0.01% Tween-20.
Throughout the screen, reagent bottle and all liquid lines were made light-tight to minimize reagent degradation. All screening operations were performed on a fully integrated robotic system (Kalypsys, San Diego, CA) containing one RX-130 and two RX-90 anthropomorphic robotic arms (Staubli, Duncan, SC). Library plates were screened starting from the lowest and proceeding to the highest concentration, and a 'double-pinning' step of the highest concentration was required to access higher concentrations of compounds. Vehicle-only plates, with DMSO being pin-transferred to the columns 5-48, were inserted uniformly at the beginning and the end of each library in order to monitor and record any shifts in the background, which can be affected by reagent dispensers or loss in enzyme activity over time. Screening data were corrected, normalized, and concentration-effect relationships were derived by using publicly-available curve fitting algorithms developed in-house (http://ncgc.nih.gov/pub/openhts).
`CN(C)S(=O)(=O)c1ccc2c(c1)/C(=C/c1cc3c([nH]1)CCCC3)C(=O)N2`: the outcome was inactive.
In the case of `COc1cc(C(O)CO)ccc1O` (stereo not given) it was “inactive”; in that of `C=CCN1CCc2c(cc(O)c(O)c2Br)[C@@H](c2ccccc2)C1`, “inactive”.
In the case of `CC(=O)/C(C)=N/O` it was “inactive”; in that of `CC[C@@H]1Cc2cc(O)ccc2C2=C1c1ccc(O)cc1C[C@H]2CC`, “inactive”; in that of `O=c1cc(-c2ccccc2F)[nH]c2cc3c(cc12)OCO3`, “inactive”.
The entry for `CCCCCCCCCCCCCCSCC(=O)O` is “inactive”; for `O=C(O)C1=CCNCC1` it is “inactive”.
Take `O=c1[nH]c(=O)c2nc3ccccc3nc2[nH]1`: the molecule was classed as inactive.
The entry for `[N-]=[N+]=Nc1ccc(C(=O)CSC[C@H](NC(=O)CC[C@H](N)C(=O)O)C(=O)NCC(=O)O)cc1` is “inactive”; for `COc1cc(CNC(=O)CCCCCCC(C)C)ccc1O` it is “inactive”; for `O=C1OC(=O)C2C3CCC(O3)C12` (stereo not given) it is “inactive”.
The entry for `CC1=C(C(=O)O)N2C(=O)[C@@H](NC(=O)C(N)C3=CCC=CC3)[C@H]2SC1` (stereo not given in full) is “inactive”.
In the case of `Cc1ccc([N+](=O)[O-])cc1S(=O)(=O)N(C)C` it was “inactive”.
Take `CC[n+]1c(/C=C/C=C2/N(C)c3ccccc3C2(C)C)sc2ccccc21`: the molecule was classed as inactive.
In the case of `CC[C@H](NC(=O)c1c(C)c(-c2ccccc2)nc2ccccc12)c1ccccc1` it was “inactive”; in that of `O=C(O)Cc1ccc(O)c(O)c1`, “inactive”; in that of `Oc1ccc(Cn2cc[nH]c2=S)cc1`, “inactive”.
The entry for `N#Cc1cc2nc(O)c(O)nc2cc1[N+](=O)[O-]` is “inactive”.
The entry for `COc1ccc(-c2ccc(N)[n+](CCCC(=O)O)n2)cc1` is “inactive”; for `COc1ccc(C(=O)NCc2cccnc2)cc1C(=O)NCc1cccnc1` it is “inactive”; for `N[C@@H](Cc1ccc(F)cc1)C(=O)O` it is “inactive”.
As for `CCCC(=O)NCCc1c2n(c3ccc(OC)cc13)CCCc1ccccc1-2`, the result was inactive.
The entry for `O=C1C2C=CC=CC2=NC(=S)N1CCN1CCC(=C(c2ccc(F)cc2)c2ccc(F)cc2)CC1` (stereo not given) is “inactive”.
Consider `N[C@H]1CONC1=O`, for which the call was inactive.
The entry for `CC(C)NCC(O)COc1ccc(CC(N)=O)cc1` (stereo not given) is “inactive”; for `CC(O)C(O)[C@H]1CNc2nc(N)[nH]c(=O)c2N1` (stereo not given in full) it is “inactive”; for `CC(C)(CO)Cc1cc(C(C)(C)C)c(O)c(C(C)(C)C)c1` it is “inactive”.
In the case of `Cc1cccc(C(=O)NCN2CCN(c3ccccc3C#N)CC2)c1` it was “inactive”; in that of `O[Si](CCCN1CCCCC1)(c1ccc(F)cc1)C1CCCCC1` (stereo not given), “inactive”; in that of `COc1ccccc1N1CCN(CCCCN2C(=O)c3ccccc3C2=O)CC1`, “inactive”.
The entry for `CCCCCCC/C=C\CCCCCCCCC(=O)O` is “inactive”; for `COc1ccccc1N1CCN(CCN(C(=O)c2ccc(F)cc2)c2ccccn2)CC1` it is “inactive”.
Turning to `CCCCCCCCCC(=O)NC(CN1CCOCC1)[C@H](O)c1ccccc1` (stereo not given in full), the result was inactive.
The entry for `C[N+](C)(C)CC=O` is “inactive”.
In the case of `CC(=O)C(C)=O` it was “inactive”; in that of `COC(=O)C(C)(N)Cc1ccc(O)cc1` (stereo not given), “inactive”.
As for `COc1cc(CC(=O)O)ccc1O`, the result was inactive.
Regarding `O=c1[nH]c(=S)[nH]c(-c2ccccc2)c1Cc1c(O)ccc2ccccc12`, the molecule was classed as inactive.
In the case of `OC[C@H]1O[C@H](n2cnc3c(N[C@H]4CCC[C@@H]4O)ncnc32)[C@H](O)[C@@H]1O` it was “inactive”.
